This note sets out measurements from PubChem BioAssay (NCATS).

The structures appear in SMILES notation. A number with no mark means an inactive call. Inconclusive results are not listed. Active and inactive are the calls of the source. Unless noted, the call rests on the fitted dose curve; in most records, active means well fitted curve in the direction sought with a large enough effect; inconclusive means small, poorly fitted or top-dose-only effect, or another doubt; inactive means no such curve, though single readings can be large; an effect the other way counts as inactive or inconclusive.

The target in test [1] is Cytochrome P450 1A2 (Homo sapiens) (UniProt P05177). Kind of test: p450-cyp1a2 (AID 410; calls by dose curve; further: potency means the concentration at half of the fitted maximal effect). In outline: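 Human CYP1A2 (20nM) demethylated Luciferin-ME at its Km (100uM) in 100mM KPO4. After 10 min compound preincubation, NADPH regeneration ran the reaction 60 min at room temperature. Luciferin was read by luminescence, normalized to 57 uM furafylline.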
Test [2] can be described thus: NFAT Signaling Pathway (AID 444; active means well fitted curve in either direction with a large enough effect, not every such curve was filed as active;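 further: carbachol stimulus at about its EC50 of 1 µM final; on the % scale 0 is the no-effect control and ±100 the full control effect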). Conditions: Jurkat NFAT-bla M1, carbachol, beta-lactamase ratio, 5 h; at 17.2 µM (top of the series) unless noted. The method in brief:
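Jurkat cells carrying an NFAT-driven β-lactamase reporter and co-transfected muscarinic M1 receptor were treated with compound plus carbachol (1 uM final, an EC50 level) for 5 h at 37 °C. CCF4 loading followed for 1 h at RT; 460/530 nm ratio gave %activity.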

Test [3] concerns the target Glucocorticoid receptor (Homo sapiens) (UniProt P04150). Kind of test: GR-GFP Redistribution (AID 450;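 active means compounds whose dose series gives a full or clear partial fitted curve of increased nuclear translocation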; further: potency means the concentration at half of the fitted maximal effect).
Test [4] shares this target. Kind of test: GR-EFC Redistribution (AID 451; calls by dose curve; further: potency means the concentration at half of the fitted maximal effect). To be noted: CHO-K1 GR-EFC translocation, beta-gal luminescence, 2 h. In outline: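 CHO-K1 cells stably expressing nuclear-localized β-gal enzyme acceptor and GR fused C-terminally to the enzyme donor fragment; ligand-driven nuclear translocation restores β-gal by complementation. Compounds titrated up to 46 uM final, 2 h at 37 °C; luminescence read.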

In test [5] the target is Mitogen-activated protein kinase 10 (Mus musculus) (UniProt Q61831). The experiment in a line: JNK3 AlphaScreen Assay (AID 530; active means well fitted curve in either direction with a large enough effect, not every such curve was filed as active;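 further: kinase came from lysate of stimulated human HepG2 cells; signal reports phosphorylation of biotinylated GST-cJun 1-79 at Ser73 with 10 µM ATP; on the % scale 0 is the no-effect control and ±100 the full control effect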). In outline:
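JNK3 came from HepG2 lysates pre-activated with IL-1beta and TNF-alpha and phosphorylated biotinylated GST-cJun (1-79) at 10 uM ATP, pH 7.6, room temperature. Compounds were titrated. AlphaScreen signal used anti-phospho-cJun (Ser73) antibody.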
For orientation: In Alpha technology, singlet oxygen from a donor bead excites a nearby acceptor bead.

The target in test [6] is 3',5'-cyclic-AMP phosphodiesterase 4B (Homo sapiens) (UniProt Q07343). The experiment in a line: qHTS Assay for Inhibitors of PDE-IV (AID 607; active means well fitted activation curve with a large enough effect in the main read-out, with a control signal flat, not every such curve was filed as active; further: % of control where 0% means no effect). In outline: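 The readout is membrane depolarisation from a cAMP-sensing CNG channel, detected with a potential dye at ex 535/em 590. Cells were HEK293-derived (endogenous PDE-IV) at 1000 cells/well, titrated up to 22.9 uM final.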

For test [7], the target named is Cytochrome P450 3A4 (Homo sapiens) (UniProt P08684). The experiment in a line: qHTS Assay for Activators of Cytochrome P450 3A4 (AID 885). Further: nearly all actives have a fitted effect of over 65% in size. The method in brief:
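Steps: enzyme/substrate mix dispensed; compound added, 10 min RT; NADPH regeneration solution added, 60 min RT; luciferin detection buffer stops reaction; 20 min later luminescence measured.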
For orientation: Quantitative high-throughput screening tests each substance at several concentrations.

The target in test [8] is Pyruvate kinase (Leishmania mexicana) (UniProt Q27686). Kind of test: qHTS Validation Assay for Inhibitors of Leishmania Mexicana Pyruvate Kinase (AID 945). Further: potency means the concentration at half of the fitted maximal effect. The method in brief: (§1)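 Eight-point qHTS titrations in triplicate, data normalized to DMSO neutral control. Reaction: 0.2 nM LmPYK E451W mutant, 0.5 mM PEP, 0.1 mM ADP, 7 mM MgCl2, pH 7.2, one hour at room temperature; luminescent ATP detection.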

Test [9] concerns the target Pyruvate kinase PKM (Homo sapiens) (UniProt P14618). The experiment in a line: qHTS Assay for Activators of Human Muscle Pyruvate Kinase (AID 954; active means well fitted curve in the direction sought with a large enough effect, not every such curve was filed as active;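 further: 0% = uninhibited enzyme and -100% = no enzyme or full thiadiazolimine inhibition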). The method in brief: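 Reaction: 0.1 nM purified PKM2 with 0.5 mM phosphoenolpyruvate and 0.1 mM ADP, room temperature, 1 h. Readout: luciferase-based ATP luminescence after stop reagent. Activators judged against a 0.3 nM enzyme column.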

Test [10] has the same target. The experiment in a line: qHTS Assay for Inhibitors of Human Muscle Pyruvate Kinase (AID 958). The method in brief:
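Luminescence from a luciferase ATP-detection/stop reagent reported PKM2 activity. Reactions contained 0.1 nM purified human enzyme, 0.5 mM PEP, 0.1 mM ADP and 7 mM MgCl2 at pH 7.2, run 1 h at RT.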

The target of test [11] is Pyruvate kinase (Leishmania mexicana) (UniProt Q27686). Kind of test: qHTS Validation Assay for Activators of Leishmania Mexicana Pyruvate Kinase (AID 959). The method in brief: as §1
The target in test [12] is Alpha-galactosidase A (Homo sapiens) (UniProt P06280). The experiment in a line: Counterscreen for Glucocerebrosidase Inhibitors: qHTS Assay for Human alpha-Galactosidase at pH 4.5 (AID 992). Further: 0% is about no effect. The method in brief: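 Concentration-response curves (0.7 nM to 77 uM final) were modeled with the Hill equation to give AC50. Reactions: 2 nM enzyme, 80 uM fluorogenic alpha-galactoside, pH 4.5 citric acid buffer, 20 min, room temperature.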

Test [13] concerns the target alpha-glucosidase (Oryza sativa, rice) (UniProt Q653V4). Kind of test: Counterscreen for Glucocerebrosidase Inhibitors: qHTS Assay for Rice alpha-Glucosidase at pH 5.0 (AID 997).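 Further: 0% = full activity with enzyme and -100% = basal without enzyme.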 The method in brief: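 Rice alpha-glucosidase (4 nM final) with 400 uM 4-methylumbelliferyl-alpha-D-glucopyranoside in citrate buffer pH 5.0, 20 min at room temperature, stopped at pH 10; fluorescence 365/440 nm, compounds 0.7 nM–77 uM, AC50 from Hill fits.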

Glucocorticoid receptor (Homo sapiens), sequence (P04150 whole entry, looked up, the tested form may be a part): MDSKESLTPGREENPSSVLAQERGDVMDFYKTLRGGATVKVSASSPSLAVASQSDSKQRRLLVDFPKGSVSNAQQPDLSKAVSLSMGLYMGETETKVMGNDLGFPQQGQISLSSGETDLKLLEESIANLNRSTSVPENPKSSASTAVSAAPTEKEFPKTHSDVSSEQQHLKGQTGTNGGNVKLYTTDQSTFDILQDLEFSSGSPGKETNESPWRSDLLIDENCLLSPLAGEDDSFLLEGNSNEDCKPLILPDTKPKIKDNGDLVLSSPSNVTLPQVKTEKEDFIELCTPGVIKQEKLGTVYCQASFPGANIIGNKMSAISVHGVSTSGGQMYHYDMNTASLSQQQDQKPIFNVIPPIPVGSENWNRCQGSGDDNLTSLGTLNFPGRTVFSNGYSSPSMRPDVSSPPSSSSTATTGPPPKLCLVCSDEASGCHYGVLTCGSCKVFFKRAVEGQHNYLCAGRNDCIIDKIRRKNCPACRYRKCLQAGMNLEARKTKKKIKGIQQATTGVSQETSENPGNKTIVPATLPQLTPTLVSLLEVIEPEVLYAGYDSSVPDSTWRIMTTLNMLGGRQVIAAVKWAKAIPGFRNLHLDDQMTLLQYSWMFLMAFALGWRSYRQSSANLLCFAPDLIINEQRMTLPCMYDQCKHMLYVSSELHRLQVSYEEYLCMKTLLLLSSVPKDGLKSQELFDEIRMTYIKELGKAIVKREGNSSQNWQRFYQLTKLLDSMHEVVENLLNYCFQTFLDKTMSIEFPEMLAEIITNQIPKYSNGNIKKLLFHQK
Pyruvate kinase (Leishmania mexicana), sequence (Q27686 2-499 E452W): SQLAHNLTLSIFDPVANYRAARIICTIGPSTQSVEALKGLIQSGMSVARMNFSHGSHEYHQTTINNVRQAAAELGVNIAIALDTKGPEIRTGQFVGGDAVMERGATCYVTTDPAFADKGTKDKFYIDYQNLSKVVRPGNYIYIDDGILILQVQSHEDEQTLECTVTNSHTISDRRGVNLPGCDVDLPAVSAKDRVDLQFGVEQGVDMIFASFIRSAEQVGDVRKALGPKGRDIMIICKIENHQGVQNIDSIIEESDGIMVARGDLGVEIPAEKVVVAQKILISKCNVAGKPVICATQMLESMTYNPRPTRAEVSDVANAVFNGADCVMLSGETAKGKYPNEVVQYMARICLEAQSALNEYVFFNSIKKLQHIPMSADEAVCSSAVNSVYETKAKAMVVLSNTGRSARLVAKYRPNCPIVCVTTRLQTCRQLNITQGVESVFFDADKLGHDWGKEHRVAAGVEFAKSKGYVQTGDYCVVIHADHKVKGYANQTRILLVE
Pyruvate kinase PKM (Homo sapiens), sequence (P14618 whole entry, looked up): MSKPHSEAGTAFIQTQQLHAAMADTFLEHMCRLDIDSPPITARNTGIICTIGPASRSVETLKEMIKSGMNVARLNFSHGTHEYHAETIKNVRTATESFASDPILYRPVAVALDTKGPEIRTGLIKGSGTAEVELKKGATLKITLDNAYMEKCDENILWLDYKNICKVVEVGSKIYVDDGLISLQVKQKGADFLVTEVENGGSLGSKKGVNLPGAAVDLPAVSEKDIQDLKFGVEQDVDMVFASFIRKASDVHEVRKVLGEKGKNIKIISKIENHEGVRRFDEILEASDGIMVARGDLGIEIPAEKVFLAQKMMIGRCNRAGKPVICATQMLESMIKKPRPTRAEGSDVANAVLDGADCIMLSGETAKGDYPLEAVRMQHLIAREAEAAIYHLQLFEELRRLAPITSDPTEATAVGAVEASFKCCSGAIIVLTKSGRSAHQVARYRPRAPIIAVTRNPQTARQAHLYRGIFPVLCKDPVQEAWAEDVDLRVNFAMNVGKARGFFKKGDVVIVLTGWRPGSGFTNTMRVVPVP
Alpha-galactosidase A (Homo sapiens), sequence (P06280 whole entry, looked up): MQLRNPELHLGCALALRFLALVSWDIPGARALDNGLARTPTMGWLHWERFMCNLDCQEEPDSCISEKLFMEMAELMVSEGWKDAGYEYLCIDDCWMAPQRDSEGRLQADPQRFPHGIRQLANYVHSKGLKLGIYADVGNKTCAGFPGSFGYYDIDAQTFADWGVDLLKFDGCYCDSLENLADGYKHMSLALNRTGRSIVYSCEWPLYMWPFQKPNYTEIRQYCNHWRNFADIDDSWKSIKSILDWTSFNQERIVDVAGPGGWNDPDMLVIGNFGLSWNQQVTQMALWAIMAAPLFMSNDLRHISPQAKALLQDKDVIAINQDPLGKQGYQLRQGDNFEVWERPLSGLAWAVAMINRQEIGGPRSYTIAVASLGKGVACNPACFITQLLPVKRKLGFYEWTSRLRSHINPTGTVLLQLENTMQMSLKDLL
Cytochrome P450 3A4 (Homo sapiens), sequence (P08684 whole entry, looked up): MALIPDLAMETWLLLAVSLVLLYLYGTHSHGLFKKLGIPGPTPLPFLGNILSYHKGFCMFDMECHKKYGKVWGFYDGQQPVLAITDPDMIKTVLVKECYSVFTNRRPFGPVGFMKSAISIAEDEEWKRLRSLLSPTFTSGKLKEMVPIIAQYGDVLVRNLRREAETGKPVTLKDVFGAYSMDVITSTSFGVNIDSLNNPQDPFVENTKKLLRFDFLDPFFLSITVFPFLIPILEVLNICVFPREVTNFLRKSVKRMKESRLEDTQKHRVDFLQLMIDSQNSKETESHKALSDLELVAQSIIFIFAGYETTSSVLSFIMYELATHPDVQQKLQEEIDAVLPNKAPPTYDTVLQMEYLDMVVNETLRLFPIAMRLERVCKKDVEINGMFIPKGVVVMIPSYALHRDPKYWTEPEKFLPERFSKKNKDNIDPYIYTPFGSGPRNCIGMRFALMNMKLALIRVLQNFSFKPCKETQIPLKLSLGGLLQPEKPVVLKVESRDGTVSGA
Cytochrome P450 1A2 (Homo sapiens), sequence (P05177 whole entry, looked up): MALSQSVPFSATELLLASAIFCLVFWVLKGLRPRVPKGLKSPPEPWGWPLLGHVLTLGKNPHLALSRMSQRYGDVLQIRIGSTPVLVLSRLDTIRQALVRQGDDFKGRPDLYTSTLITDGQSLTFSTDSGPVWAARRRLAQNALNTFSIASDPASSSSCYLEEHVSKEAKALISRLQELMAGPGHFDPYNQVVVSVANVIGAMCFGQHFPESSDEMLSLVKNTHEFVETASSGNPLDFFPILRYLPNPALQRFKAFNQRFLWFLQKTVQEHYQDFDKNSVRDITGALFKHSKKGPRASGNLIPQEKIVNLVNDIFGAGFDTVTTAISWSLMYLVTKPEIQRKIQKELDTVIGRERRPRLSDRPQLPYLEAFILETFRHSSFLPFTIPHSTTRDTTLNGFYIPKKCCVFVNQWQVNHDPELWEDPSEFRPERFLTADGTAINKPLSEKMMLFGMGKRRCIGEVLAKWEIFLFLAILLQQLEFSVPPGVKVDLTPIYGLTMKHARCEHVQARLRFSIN
3',5'-cyclic-AMP phosphodiesterase 4B (Homo sapiens), sequence (Q07343 whole entry, looked up): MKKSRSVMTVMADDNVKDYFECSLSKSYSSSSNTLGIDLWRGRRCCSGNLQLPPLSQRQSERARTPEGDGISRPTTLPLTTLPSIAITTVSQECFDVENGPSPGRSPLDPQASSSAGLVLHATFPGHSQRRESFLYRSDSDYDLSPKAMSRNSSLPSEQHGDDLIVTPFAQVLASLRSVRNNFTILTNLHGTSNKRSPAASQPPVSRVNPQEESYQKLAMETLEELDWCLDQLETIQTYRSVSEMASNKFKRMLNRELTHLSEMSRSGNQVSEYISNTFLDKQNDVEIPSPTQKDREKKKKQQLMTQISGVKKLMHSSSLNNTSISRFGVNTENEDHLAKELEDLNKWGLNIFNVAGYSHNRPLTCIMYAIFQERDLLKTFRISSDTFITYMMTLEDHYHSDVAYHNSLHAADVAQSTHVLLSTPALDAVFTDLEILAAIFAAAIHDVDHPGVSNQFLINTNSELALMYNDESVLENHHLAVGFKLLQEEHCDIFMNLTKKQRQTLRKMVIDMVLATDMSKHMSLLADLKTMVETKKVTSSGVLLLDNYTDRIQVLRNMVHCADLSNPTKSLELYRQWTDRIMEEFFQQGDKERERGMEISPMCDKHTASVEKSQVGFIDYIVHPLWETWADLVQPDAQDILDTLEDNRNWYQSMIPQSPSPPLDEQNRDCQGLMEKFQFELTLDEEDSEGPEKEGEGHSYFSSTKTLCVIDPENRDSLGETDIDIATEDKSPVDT

With `Oc1cc(O)cc(/C=C\c2ccc(O)c(O)c2)c1`, the Potency is 5.01 µM (active) in test [1]; greater than 46 µM in test [3]; greater than 46 µM in test [4]; 1.26 µM (active) in [8]; 2.51 µM (active) in test [10]. In addition, the activity change, negative = inhibition in test [2] is 5.18% [at 38 µM]. Besides, the Potency result in test [5], in test [6], in test [7] and in test [11] was “inactive” each time. The compound was classed as inactive in test [9], in [12] and in test [13].
